Results published in ChEMBL document CHEMBL3988442, “University of Dundee, Small-Polar-MMV Screening Library” (2021).
For some assays here: Measured potencies and affinities stand elsewhere.

Key:
Parameters in all cases: scale not given: direction of the effect not stated beside the values
[1] = target: Protein translocase subunit SecA (Escherichia coli (strain K12)) (UniProt P10408); assay: Assay to Identify E. coli SecA ATPase Inhibitors; assay type: functional; conditions: 30 µM
[2] = target: T1, Ubiquitin-activating enzyme e1, putative (Leishmania donovani (strain BPK282A1)) (UniProt E9BSI1); assay: Leishmania donovani Ubiquitin Activating Enzyme (LdE1); assay type: functional; conditions: 30 µM
T1 sequence (whole entry): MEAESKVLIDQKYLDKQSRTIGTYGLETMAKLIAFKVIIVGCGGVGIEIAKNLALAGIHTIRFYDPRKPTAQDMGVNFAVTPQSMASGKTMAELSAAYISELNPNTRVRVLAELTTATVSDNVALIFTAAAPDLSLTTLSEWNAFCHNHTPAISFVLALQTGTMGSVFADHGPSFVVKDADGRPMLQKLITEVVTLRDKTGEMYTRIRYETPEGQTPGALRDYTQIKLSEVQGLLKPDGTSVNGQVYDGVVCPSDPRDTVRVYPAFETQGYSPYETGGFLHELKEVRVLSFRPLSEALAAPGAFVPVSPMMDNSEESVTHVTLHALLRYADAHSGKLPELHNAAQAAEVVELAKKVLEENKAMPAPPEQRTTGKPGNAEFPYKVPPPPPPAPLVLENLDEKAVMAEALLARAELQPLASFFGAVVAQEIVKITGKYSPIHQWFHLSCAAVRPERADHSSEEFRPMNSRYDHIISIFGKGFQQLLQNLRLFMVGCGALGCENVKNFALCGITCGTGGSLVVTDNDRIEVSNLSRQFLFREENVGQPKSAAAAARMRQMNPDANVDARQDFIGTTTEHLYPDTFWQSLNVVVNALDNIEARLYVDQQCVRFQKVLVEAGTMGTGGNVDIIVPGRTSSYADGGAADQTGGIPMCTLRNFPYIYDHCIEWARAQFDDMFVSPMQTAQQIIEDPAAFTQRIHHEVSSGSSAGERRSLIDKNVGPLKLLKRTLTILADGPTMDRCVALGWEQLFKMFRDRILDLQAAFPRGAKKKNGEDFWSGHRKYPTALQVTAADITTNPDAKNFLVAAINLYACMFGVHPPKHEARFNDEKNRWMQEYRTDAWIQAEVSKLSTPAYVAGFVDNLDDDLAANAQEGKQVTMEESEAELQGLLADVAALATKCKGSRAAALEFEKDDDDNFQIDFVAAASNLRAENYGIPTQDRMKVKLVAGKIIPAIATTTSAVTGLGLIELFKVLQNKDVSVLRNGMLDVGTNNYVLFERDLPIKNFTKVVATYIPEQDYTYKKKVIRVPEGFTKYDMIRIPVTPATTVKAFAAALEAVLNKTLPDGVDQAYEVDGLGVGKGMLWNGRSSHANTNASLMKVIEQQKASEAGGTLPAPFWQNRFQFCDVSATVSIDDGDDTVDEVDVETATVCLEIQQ

[3] = target: AMP-activated protein kinase, AMPK (Homo sapiens) (UniProt P54646+O43741+P54619+Q9UGJ0+Q9Y478+Q13131+Q9UGI9); assay: AMP-dependent Kinase enzyme assay. An in vitro enzyme assay that detects ADP turnover that is directly proportional to AMPK activity. This uses naive AMPK that is activated during the assay with MK-8722; assay type: functional; conditions: 30 µM
[4] = target: Sialic acid-binding Ig-like lectin 9 (Homo sapiens) (UniProt Q9Y336); assay: Hs-Siglec9 ALPHAscreen SOP 20170721; conditions: 10 µM
[5] = test system: Trypanosoma cruzi; assay: Trypanosoma cruzi phosphomannomutase and mannose-1-phosphate guanylyltransferase assay; assay type: functional; conditions: 10 µM
[6] = target: T2, Arginase-2, mitochondrial (Homo sapiens) (UniProt P78540); assay: in vitro enzyme assay to detect the production of urea directly proportional to the activity of Arginase II; assay type: functional; conditions: 33.3 µM; further: in the data most compounds retested in dose-response had high values
T2 sequence (whole entry): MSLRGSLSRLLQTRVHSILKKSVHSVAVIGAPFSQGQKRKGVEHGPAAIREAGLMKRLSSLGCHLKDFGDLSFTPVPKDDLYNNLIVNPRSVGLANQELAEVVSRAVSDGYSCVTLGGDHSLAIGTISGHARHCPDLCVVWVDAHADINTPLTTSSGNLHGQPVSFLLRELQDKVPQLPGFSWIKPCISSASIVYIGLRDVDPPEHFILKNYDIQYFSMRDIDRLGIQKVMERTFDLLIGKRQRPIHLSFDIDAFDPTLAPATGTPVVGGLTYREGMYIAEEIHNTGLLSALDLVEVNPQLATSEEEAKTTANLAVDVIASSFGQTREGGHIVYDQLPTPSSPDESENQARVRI

[7] = target: T3, Proteasome subunit beta (Trypanosoma cruzi) (UniProt O96673); assay: Trypanosoma cruzi proteasome chymotrypsin-like activity (TcProtChymo) assay.; further: in the data most compounds retested in dose-response had high values; assay type: functional; conditions: 9.37 µM
T3 sequence (whole entry): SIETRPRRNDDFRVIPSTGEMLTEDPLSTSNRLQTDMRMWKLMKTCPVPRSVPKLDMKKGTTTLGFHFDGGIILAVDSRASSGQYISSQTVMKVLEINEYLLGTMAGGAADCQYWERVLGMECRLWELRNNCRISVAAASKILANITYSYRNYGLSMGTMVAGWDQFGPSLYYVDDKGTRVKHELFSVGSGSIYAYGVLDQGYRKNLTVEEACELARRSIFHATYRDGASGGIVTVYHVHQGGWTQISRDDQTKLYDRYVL

[8] = species on record: Homo sapiens; assay: To identify inhibition of the IFN signalling (Jak-Stat) pathway via expression of an eGFP reporter gene under the control of an IFN-stimulated response element (ISRE) containing MxA promoter.; assay type: functional; conditions: 30 µM
[9] = target: T4, Tyrosyl-tRNA synthetase, putative (Trypanosoma cruzi (strain CL Brener)) (UniProt Q4DSP6); assay: Trypanosoma cruzi tyrosyl tRNA synthetase (TcYRS) _High Tyrosine SOP; assay type: functional; conditions: 30 µM; further: in the data most compounds retested in dose-response had high values
T4 sequence (whole entry): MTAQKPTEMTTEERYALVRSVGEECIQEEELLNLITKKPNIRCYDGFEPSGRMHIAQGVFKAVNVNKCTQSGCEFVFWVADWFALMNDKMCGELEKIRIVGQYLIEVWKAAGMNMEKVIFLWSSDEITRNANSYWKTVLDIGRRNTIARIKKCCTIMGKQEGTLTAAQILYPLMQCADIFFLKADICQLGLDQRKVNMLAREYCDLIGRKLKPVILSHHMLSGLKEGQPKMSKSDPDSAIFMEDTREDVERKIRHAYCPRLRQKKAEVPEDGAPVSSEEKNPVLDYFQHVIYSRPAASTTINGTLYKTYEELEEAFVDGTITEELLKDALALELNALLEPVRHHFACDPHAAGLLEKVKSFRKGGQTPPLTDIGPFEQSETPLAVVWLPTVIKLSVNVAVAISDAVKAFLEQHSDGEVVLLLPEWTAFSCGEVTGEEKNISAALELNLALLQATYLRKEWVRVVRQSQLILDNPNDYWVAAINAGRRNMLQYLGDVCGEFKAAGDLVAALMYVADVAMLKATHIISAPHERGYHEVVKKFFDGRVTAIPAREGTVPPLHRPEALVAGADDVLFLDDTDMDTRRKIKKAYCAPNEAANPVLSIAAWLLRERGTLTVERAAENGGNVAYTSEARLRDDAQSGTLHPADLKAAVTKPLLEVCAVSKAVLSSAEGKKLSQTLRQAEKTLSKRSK

[10] = target: T4, Tyrosyl-tRNA synthetase, putative (Trypanosoma cruzi (strain CL Brener)); assay: Trypanosoma cruzi tyrosyl tRNA synthetase (TcYRS) SOP; assay type: functional; conditions: 30 µM
[11] = target: Chromo domain-containing protein 1 (Saccharomyces cerevisiae (strain ATCC 204508 / S288c) (Baker's yeast)) (UniProt P32657); assay: ScCHD-1 Enzyme Inhibition Assay; assay type: functional; conditions: 30 µM; further: in the data most compounds retested in dose-response had high values
Chain of Chromo domain-containing protein 1 (Saccharomyces cerevisiae (strain ATCC 204508 / S288c) (Baker's yeast)) (P32657 whole entry, the tested form may be a part): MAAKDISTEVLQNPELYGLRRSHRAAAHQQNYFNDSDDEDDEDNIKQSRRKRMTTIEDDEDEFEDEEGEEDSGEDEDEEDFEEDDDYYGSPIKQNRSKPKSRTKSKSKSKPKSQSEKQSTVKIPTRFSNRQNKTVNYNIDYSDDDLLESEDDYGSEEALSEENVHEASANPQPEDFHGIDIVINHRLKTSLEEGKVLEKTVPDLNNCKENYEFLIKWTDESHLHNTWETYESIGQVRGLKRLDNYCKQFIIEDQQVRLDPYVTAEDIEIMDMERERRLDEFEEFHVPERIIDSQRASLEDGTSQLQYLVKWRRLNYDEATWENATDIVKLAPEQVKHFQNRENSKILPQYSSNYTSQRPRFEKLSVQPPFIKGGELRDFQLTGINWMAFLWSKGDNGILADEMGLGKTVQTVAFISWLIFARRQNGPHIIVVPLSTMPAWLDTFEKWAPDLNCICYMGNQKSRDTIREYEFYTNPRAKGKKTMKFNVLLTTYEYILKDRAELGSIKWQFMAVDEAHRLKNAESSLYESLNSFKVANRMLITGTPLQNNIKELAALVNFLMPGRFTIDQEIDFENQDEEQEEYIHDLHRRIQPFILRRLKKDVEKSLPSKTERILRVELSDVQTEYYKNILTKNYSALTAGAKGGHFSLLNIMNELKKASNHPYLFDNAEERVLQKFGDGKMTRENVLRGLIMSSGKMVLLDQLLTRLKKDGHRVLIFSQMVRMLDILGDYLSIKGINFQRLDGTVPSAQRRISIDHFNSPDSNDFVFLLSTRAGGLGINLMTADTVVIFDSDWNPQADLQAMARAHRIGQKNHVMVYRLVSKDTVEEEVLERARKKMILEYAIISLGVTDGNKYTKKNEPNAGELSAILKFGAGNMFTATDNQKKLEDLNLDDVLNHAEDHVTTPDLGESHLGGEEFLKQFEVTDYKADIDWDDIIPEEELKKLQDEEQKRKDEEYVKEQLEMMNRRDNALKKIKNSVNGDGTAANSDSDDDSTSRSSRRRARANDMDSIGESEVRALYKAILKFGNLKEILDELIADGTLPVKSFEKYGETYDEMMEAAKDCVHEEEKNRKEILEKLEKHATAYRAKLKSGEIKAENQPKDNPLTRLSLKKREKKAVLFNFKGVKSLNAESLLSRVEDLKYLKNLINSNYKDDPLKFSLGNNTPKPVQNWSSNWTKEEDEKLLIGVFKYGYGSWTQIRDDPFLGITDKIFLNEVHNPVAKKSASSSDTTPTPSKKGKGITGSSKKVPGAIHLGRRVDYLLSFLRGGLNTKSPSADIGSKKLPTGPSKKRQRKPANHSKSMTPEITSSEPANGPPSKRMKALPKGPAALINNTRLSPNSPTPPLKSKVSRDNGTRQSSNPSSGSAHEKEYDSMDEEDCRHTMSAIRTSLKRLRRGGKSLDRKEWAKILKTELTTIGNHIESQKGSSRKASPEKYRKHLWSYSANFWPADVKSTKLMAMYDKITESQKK

Chain of Sialic acid-binding Ig-like lectin 9 (Homo sapiens) (Q9Y336 whole entry): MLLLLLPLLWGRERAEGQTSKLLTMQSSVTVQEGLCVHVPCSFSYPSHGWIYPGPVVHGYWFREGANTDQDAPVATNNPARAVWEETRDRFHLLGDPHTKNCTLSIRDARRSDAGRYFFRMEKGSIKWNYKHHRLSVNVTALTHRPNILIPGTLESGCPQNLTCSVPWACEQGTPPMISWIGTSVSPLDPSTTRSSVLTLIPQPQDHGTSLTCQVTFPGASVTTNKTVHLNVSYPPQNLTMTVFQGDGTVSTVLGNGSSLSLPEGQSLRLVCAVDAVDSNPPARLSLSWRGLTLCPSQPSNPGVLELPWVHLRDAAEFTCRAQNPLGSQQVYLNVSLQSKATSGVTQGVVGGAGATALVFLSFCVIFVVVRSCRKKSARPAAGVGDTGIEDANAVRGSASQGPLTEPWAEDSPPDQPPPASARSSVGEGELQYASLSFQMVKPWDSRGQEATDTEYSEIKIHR
Chain of Protein translocase subunit SecA (Escherichia coli (strain K12)) (P10408 whole entry): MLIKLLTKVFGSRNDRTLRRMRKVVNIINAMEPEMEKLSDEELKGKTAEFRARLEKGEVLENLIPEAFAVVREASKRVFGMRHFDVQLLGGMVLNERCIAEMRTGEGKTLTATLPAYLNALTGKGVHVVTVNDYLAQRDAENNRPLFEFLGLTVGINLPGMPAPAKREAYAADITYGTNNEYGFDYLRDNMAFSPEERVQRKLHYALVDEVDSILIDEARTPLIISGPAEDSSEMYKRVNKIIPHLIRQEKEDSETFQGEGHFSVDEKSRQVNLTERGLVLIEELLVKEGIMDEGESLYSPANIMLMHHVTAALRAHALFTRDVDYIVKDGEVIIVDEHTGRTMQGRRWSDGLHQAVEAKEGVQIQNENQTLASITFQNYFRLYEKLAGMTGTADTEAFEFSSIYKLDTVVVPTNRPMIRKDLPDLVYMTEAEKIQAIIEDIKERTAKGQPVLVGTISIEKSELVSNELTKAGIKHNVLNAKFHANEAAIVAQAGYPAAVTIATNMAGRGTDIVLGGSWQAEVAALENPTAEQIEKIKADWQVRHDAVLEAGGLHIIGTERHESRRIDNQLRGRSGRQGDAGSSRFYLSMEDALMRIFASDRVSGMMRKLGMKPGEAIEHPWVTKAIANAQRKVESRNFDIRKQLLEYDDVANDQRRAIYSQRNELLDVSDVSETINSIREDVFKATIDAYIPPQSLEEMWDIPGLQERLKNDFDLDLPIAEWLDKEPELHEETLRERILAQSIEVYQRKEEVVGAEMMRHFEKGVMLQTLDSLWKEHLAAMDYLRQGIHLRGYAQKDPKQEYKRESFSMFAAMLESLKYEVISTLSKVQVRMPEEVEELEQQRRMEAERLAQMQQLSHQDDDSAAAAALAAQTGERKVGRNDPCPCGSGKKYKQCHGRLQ

Structure (SMILES)	Percent Effect [1]	Percent Effect [2]	Percent Effect [3]	Percent Effect [4]	Percent Effect [5]	Percent Effect [6]	Percent Effect [7]	Percent Effect [8]	Percent Effect [9]	Percent Effect [10]	Percent Effect [11]
Cc1nc(C)n(CC2CN(Cc3cccc(C(N)=O)c3)CCO2)n1 (configuration not stated)	-1.88%	-5.41%	5.74%	-4.05%	-4.69%	0%	9.72%	-7.92%	5.94%	6.1%	7.72%
c1cnc2c(C3CCN(Cc4ccsc4)CC3)n[nH]c2n1	-4.33%	20.3%	10.3%	-8.48%	5.14%	-1.62%	17.9%	18.2%	3.23%	9.09%	20.2%
CC(=O)Nc1nc(C2CCN(CC(N)=O)CC2)cs1	-1.36%	-6.76%	6.42%	5.54%	-4.35%	3.48%	-3.9%	5.69%	0%	-3.9%	11%
Cc1cnn(CC(C)NCc2nc(-c3ccco3)no2)c1 (configuration not stated)	-7.61%	12.5%	-18.7%	40.6%	7.09%	9.27%	14.9%	4.8%	3.16%	12.8%	10.7%
COCC1c2c(cnn2CC2CC2)CCN1Cc1nccs1 (configuration not stated)	-2.49%	13.3%	-1.8%	5.98%	-4.05%	-26%	12.1%	-5.9%	4.17%	20%	-6.08%
CCc1noc(C(C)N2CCN(c3ccc(C#N)cn3)CC2)n1 (configuration not stated)	-5.24%	10.5%	4.88%	-4.78%	-4.58%	-1.18%	14.9%	17.9%	4.25%	5.2%	-5.13%
CN(C)C[C@H]1OC[C@@H]2CCN(C(=O)c3ccco3)C[C@@H]21	-8.17%	-2.7%	-0.601%	-7.74%	-3.23%	0.248%	-0.0858%	11.6%	1.07%	3.7%	0.795%
Cc1nc(C)n(C2CCCN(C(=O)Cc3n[nH]c4ccccc34)C2)n1 (configuration not stated)	-5.17%	-2.6%	5.72%	7.39%	1.69%	-7.47%	4.56%	5.91%	5.83%	14.6%	-7.79%
CC(NC(=O)NCC1(O)CCC1)c1ccc(OCC2CC2)c(F)c1 (configuration not stated)	-6.25%	10.5%	0.839%	9.9%	1.85%	-24.9%	10.3%	14%	3.19%	7.79%	-3.31%
CS(=O)(=O)NC[C@]12COC[C@H]1CN(C(=O)Cc1ccccc1F)C2	0.295%	-101%	5.66%	-7.42%	-7.2%	-4.52%	6.44%	-5.85%	-125%	-232%	-6.07%
OCCN1CCOC2(CCCN(c3cccc(F)c3)C2)C1 (configuration not stated)	-3.44%	13.3%	5.94%	-3.82%	0.394%	0.233%	8.55%	3.49%	10.6%	24.4%	-6.84%
CCOc1ccc(S(=O)(=O)NCc2cccnc2N(C)C)cc1	-2.65%	27.9%	-9.37%	-4.06%	7.08%	-5.7%	7.29%	58.7%	7.39%	26.6%	-5.96%
Cc1cccc(CNC(CN2CCN(C)CC2)c2ccccc2)c1 (configuration not stated)	-2.61%	8.11%	-13.3%	17.7%	3.23%	29.5%	7.3%	25.7%	5.38%	11.1%	-5.02%
CCc1ncnc2c1CCN(C(=O)N1CCCC1)CC2	-5.11%	0%	4.79%	8.2%	-2.7%	-10.9%	12.3%	1.54%	-3.12%	-5%	2.94%
O=C(NCC(O)c1ccc(F)c(F)c1)c1cccnc1O (configuration not stated)	-0.608%	13.7%	1.02%	2.28%	-0.198%	-4.39%	24.9%	3.44%	10.4%	21%	-4.53%
NC(=O)C(CNC(=O)COCC(F)(F)F)Cc1ccc(F)cc1 (configuration not stated)	-3.66%	5.26%	9.48%	-1.54%	0.292%	-5.92%	13.1%	-19.6%	2.13%	15.6%	-4.87%
CCC(O)CN1CCN(C(=O)c2cccn2Cc2cccs2)CC1 (configuration not stated)	-3.15%	5.06%	1.52%	11.3%	-2.17%	0.38%	-3.03%	5.7%	4.43%	11.4%	-5.26%
NC(=O)C1CN(Cc2c[nH]cn2)CCN(C2CCOCC2)C1 (configuration not stated)	1.35%	4.05%	5.54%	9.65%	-7.12%	18.8%	7.02%	19.2%	12.9%	19.5%	-6.44%
COc1ccc(CN2CC[C@H](NC(C)=O)[C@@H](O)CC2)c(OC)c1	-4.21%	4.05%	9.24%	3.43%	2.77%	-2.55%	13.6%	13%	-1.07%	1.3%	-12.5%
CN(CC1(O)CCCN(CCC2CCCCC2)C1=O)C1CCOCC1 (configuration not stated)	-5.39%	10.7%	-4.88%	15.6%	7.5%	6.77%	6.8%	6.58%	4.92%	13.6%	-3.45%
O=C(Nc1ccccn1)C1=NN(c2ccccc2)C(=O)CN1	0.648%	25.3%	-3.03%	-13.4%	1.6%	-5.32%	11.9%	9.82%	6.4%	24.1%	-12.2%
COc1ccc(CN2C[C@@H](OCc3ccccn3)[C@H]3COC[C@H]32)cc1	-4.56%	-8.11%	-0.636%	-1.37%	-3.62%	6.05%	20.1%	22.6%	-1.08%	12.8%	2.02%
